# Screening results (PubChem)
# TRHR ag = agonists of human TRH receptor. TRHR cells, calcium flux fluo-8, FDSS agonist mode. actives 0.18% (n = 360,000). AID 493084. P34981. activation, % at 2 µM
# Target sequence (P34981 whole entry, looked up): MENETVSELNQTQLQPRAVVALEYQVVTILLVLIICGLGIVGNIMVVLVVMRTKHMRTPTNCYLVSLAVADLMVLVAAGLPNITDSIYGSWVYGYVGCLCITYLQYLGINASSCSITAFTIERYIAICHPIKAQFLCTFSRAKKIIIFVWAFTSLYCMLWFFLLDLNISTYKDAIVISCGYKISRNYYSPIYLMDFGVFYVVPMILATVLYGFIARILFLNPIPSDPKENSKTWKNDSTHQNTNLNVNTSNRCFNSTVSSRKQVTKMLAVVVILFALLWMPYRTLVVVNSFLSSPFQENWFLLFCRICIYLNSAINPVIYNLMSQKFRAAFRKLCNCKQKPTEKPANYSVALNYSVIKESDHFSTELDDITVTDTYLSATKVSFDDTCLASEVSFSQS
#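 TRHR-expressing cells, plated overnight in medium with 10% serum, were loaded with fluo-8 calcium dye at room temperature. After a 10 s baseline, library compound was pin-added and calcium release was recorded kinetically (ex 480/em 530) as agonist response.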
# D1 PAM = potentiators of human D1 dopamine receptor; P21728; HEK293 TREx D1 cells, calcium flux, dopamine EC20 potentiation; potentiation, % at 10 µM; actives 0.036% (n = 360,000); in the data active = potentiation above about 30%
# D1 antag = blocks dopamine activation of the human D1 receptor; AID 504652; HEK293 TREx D1 cells, calcium flux, dopamine EC80; active compounds read low; P21728; actives 3.2% (n = 360,000); activity change, negative = inhibition, % at 10 µM; in the data active = activity change below about -30%
#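 Tetracycline-induced HEK293 T-REx cells with force-coupled D1 receptor were loaded with a no-wash calcium dye. Compound was added after a 10 s baseline and read kinetically for 180 s; EC80 dopamine was then added and calcium flux followed another 180 s.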
# TRHR PAM = allosterically enhances the human TRH receptor; enhancement, % at 2 µM; P34981; TRHR cells, fluo-8 calcium fluorescence, EC20 TRH enhancement; AID 493056; actives 0.66% (n = 360,000); in the data active = enhancement above about 30%
#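 Enhancer read-out: after compound pinning and an initial kinetic agonist-mode read, an EC20 of TRH (10 nM final) was injected and fluo-8 calcium signal (Ex 480/Em 530) followed at 1 s/cycle for 100 cycles in TRHR-expressing cells.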
# D1 ag = human D1 receptor agonism. P21728. HEK293 T-REx D1 cells, calcium flux, agonist mode. activation, % at 2 µM. actives 1% (n = 360,000)
#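 Agonism was scored from calcium flux recorded over 180 s (1 read/s) after pintool compound addition, following a 10-cycle baseline. Cells were inducible force-coupled HEK293 TREx D1, plated overnight at 30 C and loaded with no-wash calcium dye.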
# A number is an active result; . = inactive; / = not tested or not shown. Only some compounds are listed: those with a hit (about 4.6% of all), similar ones and a draw of the others. Rule as the data show it, unless noted: active = activation above about 30%; inactive = the rest.
SMILES,TRHR ag,D1 PAM,D1 antag,TRHR PAM,D1 ag
COc1ccc(C(=O)C2CCCN(Cc3ccc(F)cc3F)C2)cc1F (stereo not given),.,.,-31.5,.,.
Cc1ccc(-n2c(O)c(C=NC3CCCC3)c(=O)[nH]c2=O)c(C)c1,.,.,.,40.6,.
CSc1ccccc1C(=O)C1CCCN(Cc2ccncc2)C1 (stereo not given),.,.,.,40.1,.
O=C(C(Cc1ccccc1)NS(=O)(=O)c1cccc2nsnc12)N1CCC2(CC1)OCCO2 (stereo not given),.,.,.,.,.
CN1CC(C(=O)c2cccc(C(F)(F)F)c2)C(c2ccc(Cl)cc2)C1 (stereo not given),.,.,.,.,30.8
CCOC(=O)c1ccc(NC(=O)c2c(O)[nH]c(=O)[nH]c2=O)cc1,72.8,.,.,.,240.8
COc1cc2[nH]c(=S)n(-c3ccccc3)c(=O)c2cc1OC,.,.,.,.,.
COc1ccccc1Sc1ccccc1CC(C)N (stereo not given),.,.,.,.,60.0
CN1C[C@H](CO)C[C@@H]2c3cccc4[nH]cc(c34)C[C@H]21,.,.,-42.5,.,.
FC(F)(F)c1cccc(N2CCNCC2)c1,.,.,-31.9,.,.
Cc1cccc(-c2nc3ccc(C(=O)N4CCC5(CC4)OCCO5)cc3nc2-c2cccc(C)c2)c1,.,.,.,.,.
Cc1ccccc1-c1nn2c(=O)cc(CN3CCN(C(=O)COc4ccccc4Cl)CC3)nc2s1,.,.,-34.8,.,.
O=C(Nc1cccc(C(F)(F)F)c1)OC1CN2CCC1CC2 (stereo not given),.,.,.,.,.
COc1ccc(Cc2nccc3cc(OC)c(OC)cc23)cc1OC,.,.,-31.9,.,.
O=S(=O)(NC1CCCCC1)OCC(Cl)(Cl)Cl,.,.,-34.3,.,.
CC(N)Cc1ccccc1Sc1ccc(O)cc1 (stereo not given),.,.,.,.,.
C=CCn1c(O)c(/C=N/NC(=O)c2ccncc2)c(=O)[nH]c1=O,.,.,.,.,.
Nc1c2c(nc3sc4c(c13)CCCC4)CCCC2,.,.,.,.,.
CC1CCC2C(C)C(=O)OC3OC4(C)CCC1C32OO4 (stereo not given),.,.,.,.,.
COc1cc2c(cc1OC)CN(c1ccc([N+](=O)[O-])c(C(F)(F)F)c1)CC2,.,.,.,36.5,.
CC(NS(=O)(=O)OCC(Cl)(Cl)Cl)c1ccccc1 (stereo not given),.,.,.,.,.
CCN(CC)P(=O)(c1nccn1C)N(CC)CC,.,.,-37.1,.,.
FC(F)(F)c1ccc(CN2CCNCC2)cc1,.,.,.,.,.
COc1ccc(CCNCc2ccc(C)s2)cc1OC,.,.,.,.,.
CCN(CC)C(=O)N[C@H]1C[C@@H]2c3cccc4[nH]cc(c34)C[C@H]2N(C)C1,.,.,-89.5,.,.
SMILES,TRHR ag,D1 PAM,D1 antag,TRHR PAM,D1 ag
CCN(CC)c1ccc(/C=N/c2sc3c(c2C#N)C2CCN3CC2)c(O)c1,52.3,.,.,.,247.1
COC(=O)C1=C(c2ccc(OC)c(OC)c2)C[C@@H]2CC[C@H]1N2C(=O)N1CCC(O)CC1,.,.,/,.,.
OC(c1cccc(Cl)c1)(c1cccc(Cl)c1)C1CN2CCC1CC2 (stereo not given),.,.,-34.9,.,52.1
Cc1ccc(N)c(C(=O)c2ccc(Br)cc2)c1,.,.,.,.,.
CCCCN1CCC(O)(c2ccccc2)C(C(=O)c2ccccc2)C1 (stereo not given),.,.,.,.,.
CN(C)c1ccc(/C=C/[N+](=O)[O-])cc1,31.4,.,.,.,92.4
COc1ccc(F)cc1C(=O)C1CCCN(Cc2ccc(O)cc2)C1 (stereo not given),.,.,.,.,.
C/C(=C\c1ccc(N(C)C)cc1)[N+](=O)[O-],.,.,.,.,.
Cc1ccc(-n2c(O)c(C=NC3CCCCC3N)c(=O)[nH]c2=O)cc1C (stereo not given),.,.,.,.,.
CCOC(=O)c1ccc(NC(=O)c2cccn(Cc3ccc(C)cc3)c2=O)cc1,.,.,/,.,.
N#Cc1ccc(NC(=O)CN2C(=O)NC3(CCCCCCC3)C2=O)cc1Cl,.,.,-56.8,.,.
